LGR2 antag: Drosophila LGR2 receptor signaling inhibition. HEK293 LGR2, CRE-luciferase, bursicon-stimulated, 4 h. inhibition, % at 9.99 µM. 380,000 tested, 0.35% active. AID 720647;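 active = drop in luminescence signal, shown as inhibition above about 50% in the replicate tests, limit read from the data, passing the limit was not always enough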;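 also: agonist challenge used bursicon conditioned medium at about half maximal strength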
MITF TRPM1 inh: MITF TRPM1 promoter inhibition in SK-MEL-5 cells. 330,000 tested, 0.83% active. AID 488899. SK-MEL-5 TRPM1 promoter luciferase, 24 h. inhibition, % at 12.5 µM;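 active = mean inhibition across replicates of 60% or more, whatever share of single replicates reaches that level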
MITF act: activators of MITF-driven TRPM1 promoter activity in SK-MEL-5 cells; AID 588334; activation, % at 12.5 µM; 300,000 tested, 0.75% active; SK-MEL-5 TRPM1-promoter luciferase, 24 h; % of positive control, neutral wells = 0;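 active = mean activation of at least 80% with every replicate also reaching 80%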
TROY NFkB inh: TROY signaling inhibition; Q293 LMP1-TROYcd NF-kB luciferase reporter, 4 h; inhibition, % at 10 µM; 360,000 tested, 0.98% active;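 active = compounds whose plate-normalised and pattern-corrected inhibition of the luciferase reporter signal at the single screening dose is 50% or more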
TWEAK-Fn14 inh: blocks TWEAK-Fn14 interaction in a reporter cell assay. 360,000 tested, 2% active. inhibition, % at 10 µM. TWEAK-stimulated Fn14 reporter cells, luciferase luminescence, 8 h. AID 1159606; in the data active = inhibition above about 50%
EBV LMP1 NFkB: inhibitors of Epstein-Barr LMP1-induced NF-kappaB reporter. inhibition, % at 12.5 µM. AID 504558. LMP1-induced NF-kappaB luciferase reporter cells, luminescence. 350,000 tested, 0.69% active; in the data active = inhibition above about 41%
Hits are given with their value; n = inactive; x = no result shown. An excerpt weighted towards active compounds, which were near 3% of everything screened.

SMILES | LGR2 antag | MITF TRPM1 inh | MITF act | TROY NFkB inh | TWEAK-Fn14 inh | EBV LMP1 NFkB
O=C(Cc1cccnc1)N1CCCCN2[C@H](CO)[C@H](c3ccc(C#CC4(O)CCCC4)cc3)[C@H]2C1 | n | x | x | x | x | x
c1ccc(CCCN2CCN(CCOC(c3ccccc3)c3ccccc3)CC2)cc1 | x | n | n | n | n | 82
CC=Cc1ccc2n(c1=O)C[C@@H]1[C@@H](CO)[C@H](C(=O)OC)[C@H]2N1CC1CCCC1 (mixture of isomers) | n | x | x | x | x | x
O=c1[nH]c2ccccc2n1C1CCN(C(c2ccccc2OC(F)(F)F)c2nnnn2-c2ccc3c(c2)OCCO3)CC1 (stereo unspecified) | n | x | x | n | 76 | x
O=C(O)[C@H]1[C@H](CO)[C@H]2Cn3c(ccc(-c4cccnc4)c3=O)[C@@H]1N2S(=O)(=O)c1ccccc1F | n | x | x | x | x | x
Cc1ccc(C(O)(c2ccc(C)c(C)c2)C2CN3CCC2CC3)cc1C (stereo unspecified) | n | 83 | n | n | n | n
